# Bioassay records (PubChem)
# The list is not random: actives were taken first. Their share in the collection is about 8%.
# SARS PLpro yeast: inhibitors of SARS-CoV papain-like protease in yeast. S. cerevisiae expressing SARS-CoV PLpro, growth rescue. 0.19% of 330,000 active. Potency, µM (doses to about 32.9 µM), inactives show at the highest dose activity, positive = growth rescue, actives largely listed as activators; calls by dose curve; note: potency is the fitted concentration of half-maximal effect; 0% is about no effect; nearly all actives have a fitted effect of over 55% in size
# Marburg entry inh: Marburg virus entry inhibition; Potency, µM (series often up to 37.8 µM), for the others: at the highest dose activity change, negative = inhibition, hits mostly inhibitors; AID 540276; Marburg virus pseudotyped entry inhibition, cell reporter; 1.8% of 300,000 active; calls by dose curve; tested in HEK293 cells; note: potency is the fitted concentration of half-maximal effect; % is set by controls: 0 for no effect and ±100 for the full control effect
# LASV entry inh: Lassa virus entry inhibition; AID 540256; 1.2% of 300,000 active; Potency, µM (doses to about 37.9 µM), inactives show at the top dose activity change, negative = inhibition, hits mostly inhibitors; Lassa virus pseudotype entry inhibition, cell reporter; calls by dose curve; tested in HEK293 cells; note: potency is the fitted concentration of half-maximal effect; % is set by controls: 0 for no effect and ±100 for the full control effect; nearly all actives have a fitted effect of over 50% in size
# HCMV antiviral: blocks human cytomegalovirus replication | HFF cells, HCMV-luciferase reporter, 72 h; hits give low values | activity change, negative = inhibition, % at 57.5 µM | 4.5% of 410,000 active | AID 1259415; in the data active = activity change below about -60%; inconclusive = no clear call, values can overlap the other calls; inactive = above about -39%; note: % is set by controls: 0 for no effect and ±100 for the full control effect
#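 Two compound doses tested in HFFs infected with HCMV-luciferase, MOI 1 PFU/cell, 72 h at 37C. Lysate luminescence read with OneGlo; data normalized against buffer-only and 10uM Salinomycin inhibitor controls.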
# HCV inhibitor: blocks hepatitis C virus; 3.4% of 340,000 active; AID 651820; Huh7.5.1 HCVcc-Cre infection, luciferase reporter, 44 h; Potency, µM (highest dose often 41.8 µM), inactives show at the highest dose activity change, negative = inhibition, hits mostly inhibitors; active = well fitted inhibition curve with a large enough effect; inconclusive = small, poorly fitted or top-dose-only effect, or another doubt; inactive = no such curve, though single readings can be large or run the other way; note: potency is the fitted concentration of half-maximal effect; % is set by controls: 0 for no effect and ±100 for the full control effect
#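 Reporter virus HCVcc-Cre (~0.5 moi) infects cells exposed to compound; seeding density 1,000 cells/well with 4 h settling beforehand. Luminescence, 15 sec read, taken 44 h post-infection following a 15 min RT substrate incubation.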
# FMDV inh: foot and mouth disease virus antiviral activity; Potency, µM (series often up to 57.9 µM), without a hit: at the top dose activity change, negative = inhibition, hits mostly inhibitors; FMDV antiviral cell-based qHTS; 1.2% of 410,000 active; calls by dose curve; tested in HEK293T cells; note: read-out not given here; potency is the fitted concentration of half-maximal effect; % is set by controls: 0 for no effect and ±100 for the full control effect; nearly all actives have a fitted effect of over 45% in size
# Active calls of the source: *; ? = inconclusive; . = no result shown; ! = a repeat was not active; [ ] = another dose, or the depositor's remark.
SMILES,SARS PLpro yeast,Marburg entry inh,LASV entry inh,HCMV antiviral,HCV inhibitor,FMDV inh
CC(=O)Nc1nc2c(s1)CCc1ccccc1-2,-1.0%,.,.,0.0,?,23.5%
COc1ccc([C@@]23Oc4cc(OC)cc(OC)c4[C@]2(O)[C@H](O)[C@H](C(=O)N(C)C)[C@H]3c2ccccc2)cc1,.,0.112µM*,?,-98.1*,.,?
Cc1ccc(SSc2cc(C)ccc2N)c(N)c1,1.3%,.,.,-80.8*,?,13.5%
CCCc1cc(-c2n[nH]c(C(=O)OCC)c2-c2cscn2)c(O)cc1O,5.8%,?,?,-86.8*,?,35.5µM*
Cc1ccc(S(=O)(=O)Nc2c(C)nn(C)c2C)cc1,1.3%,-10.4%,-23.0%,3.1,-20.0%,.
CCCCC(=O)N/N=C/c1ccc(N2CCOCC2)c([N+](=O)[O-])c1,20.3%,?,-9.9%,-27.2,-28.1%,-22.6%
CC(C)CNS(=O)(=O)c1ccc(S(=O)(=O)N2CCN(C3CCCC3)CC2)cc1,0.0%,-27.3%[46.1 µM],-3.3%,-100.8*,-9.7%,-13.2%
O=C(Nc1ccc(Cl)cc1)Nc1nc(-c2ccccc2O)cs1,-1.3%,.,.,-65.6*,?,?
CCSC1=C(C#N)C(c2ccccc2OC)CC(=O)N1 (centres undefined),3.6%,.,.,-74.9*,-7.6%,-10.2%
CC(C)(C)c1cc([N+](=O)[O-])cc(C(C)(C)C)c1O,-18.5%,6.51µM*,16.4µM*,-99.8*,10µM*,?
O=C(N/N=C/c1c(O)n(-c2ccc(Cl)cn2)c(=O)c2ccccc12)C1CC1,-5.5%,?,-22.2%,27.2,-3.5%,1.7%
O=C(CSc1nc2ccccc2c(=O)n1Cc1ccco1)NCc1ccco1,3.0%,-26.8%,-8.5%,3.9,10µM*,.
CCC1CN(Cc2cccn2-c2ccccn2)Cc2cc(OC)ccc2O1 (centres undefined),.,.,.,.,.,26.2%
O=C1CN(C(=O)CSc2nc3cc(Cl)ccc3c(=O)n2Cc2ccccc2)c2ccccc2N1,7.4%,?,?,?,11.2µM*,-29.2%
O=C(/C=C\Nc1ccc2c(c1)OCO2)c1cccs1,-3.0%,?,?,-11.8,5.7%,10µM*
CC(C)Cn1c(CCCNC(=O)c2ccco2)nc2ccccc21,-3.0%,.,.,0.1,7.2%,-10.6%
COc1cc(OC)c(NC2=CC(=O)C(=O)c3ccccc32)cc1Cl,-0.7%,.,.,-81.9*,5.01µM*,?
Cc1ccccc1-c1nc(S(=O)(=O)c2ccc(Br)cc2)c(NCc2cccnc2)o1,2.3%,?,-14.0%,10.2,11.2µM*,17.1%
CN(C)c1nc(NCc2ccccc2)nc(SCC(=O)Nc2ccc(Cl)c(Cl)c2)n1,-6.3%,11.6µM*,-20.8%,-9.2,?,?
COc1cccc(NC(=O)c2oc3ccccc3c2NC(=O)c2ccc(C(F)(F)F)cc2)c1,.,4.8%[46.1 µM],21.4%[46.1 µM],5.5,.,3.1%
CCCC1(CCC)NC(=O)N(CC(=O)Nc2ccccc2OC)C1=O,6.3%,-7.5%,0.0%,-108.7*,-3.5%,0.5%
CN(C)c1ncc2nc(CCc3ccccc3)c(=O)n(-c3ccccc3)c2n1,.,.,.,.,.,-11.8%
COc1ccc(-c2[nH]c(-c3cccc(OC)c3)nc2SCC(=O)NCc2ccco2)cc1,-15.7%,3.2%,.,5.9,11.2µM*,-0.9%
C/C(=N\NC(=O)c1nnn(-c2nonc2N)c1CN(C)c1ccccc1)c1cccs1,-0.4%,.,.,0.0,-16.3%,3.5%
CN(Cc1nccn1C)C(=O)CC1C(=O)NCCN1CC(c1ccccc1)c1ccccc1 (centres undefined),1.1%,.,.,16.5,7.9%,-14.3%
SMILES,SARS PLpro yeast,Marburg entry inh,LASV entry inh,HCMV antiviral,HCV inhibitor,FMDV inh
Cc1cc(-c2ccc(C)c(S(=O)(=O)N3CCN(c4ccc([N+](=O)[O-])cc4)CC3)c2)on1,5.9%,?,?,-73.0*,?,-24.2%
CC(=O)Nc1ccc(NC(=O)C(C)OC(=O)C2(c3ccc(F)cc3)CCCC2)cc1 (centres undefined),1.6%,.,.,-28.6,?,25.1µM*
CCc1ccc2c(c1)C1(NN=C(c3ccc(C)cc3)S1)C(=O)N2 (centres undefined),-115.5%,?,3.5%,-100.9*,10µM*,-23.9%
Cc1ccc2c(c1)nnn2C1CCN(S(=O)(=O)c2cccc(S(=O)(=O)N(C)C)c2)CC1,0.4%,?,?,-30.8,10µM*,17.8µM*
O=C(Nc1ccc(Cl)cc1)c1ccc(CN2CCc3ccccc3C2)cc1,-4.9%,.,.,-19.4,1.58µM*,-3.8%
Fc1cccc(-c2cc3nc(-c4ccccc4)cc(N4CCC5(CC4)OCCO5)n3n2)c1,-15.4%,?,?,-7.6,-26.7%,-26.7%
COc1ccc(CCNC(=O)CSc2nnc(C(C)N(C)C)n2Cc2ccccc2)cc1OC (centres undefined),1.0%,2.0%[46.1 µM],-13.1%,-10.2,-3.9%,8.8%
CC(C)Cc1nc2oc3c(NCC(C)O)ncnc3c2c2c1CCCC2 (centres undefined),-0.4%,.,.,-20.0,?,-23.3%
O=C(Nc1ccc2c(c1)OCO2)C1Cc2c(-c3ccc(Cl)cc3)ccnc2O1 (centres undefined),.,.,.,?,.,-5.4%
O=C(Nc1cccc(Cl)c1)Nc1ccccc1OCc1cc(=O)n2ccccc2n1,.,.,25.9%[46.1 µM],-13.7,.,17.6%
O=S(=O)(c1ccccc1)N1CCN(CC2CC3C=CC2C3)CC1 (centres undefined),1.1%,.,.,-102.0*,15.5%,-6.2%
Oc1[nH]c(N=C2N=c3ccccc3=N2)c2ccccc12,1.2%,?,?,-96.6*,-26.0%,10.3%
Cc1cccc(C)c1NC(=O)C(c1ccnc2ccccc12)n1c(=O)c(-c2ccccc2)nc2ccccc21 (centres undefined),.,.,.,-31.7,.,-8.9%
CCOC(=O)c1c(-c2ccc(C)cc2C)csc1NC(=O)c1ccccc1Cl,.,.,2.0%[46.1 µM],-5.5,.,-16.3%
Oc1ccc(-c2onc(C(F)(F)F)c2-c2cscn2)c(O)c1,-1.3%,?,-5.8%,?,?,0.0%
NC(=O)c1cccc(-c2ccc3c(c2)N(CC2CC2)C(=O)COC3)c1,.,.,.,30.2,.,.
NCCNS(=O)(=O)c1cccc2c(Cl)cccc12,.,11.2µM*,-28.7%,.,.,-11.5%
CCCCNC(=S)N/N=C/c1cc(C)ccc1C,?,-17.4%,?,-2.7,-8.2%,-2.7%
O=C(Cc1csc(NC(=O)Nc2ccc(Cl)cc2)n1)NCc1ccccn1,-1.3%,-15.9%,-17.0%,-8.1,?,-20.7%
O=C(Cn1cnc2ccccc21)N/N=C/c1ccccc1,-0.4%,.,.,12.5,8.4%,-15.2%
CCC(SC1=Nc2ccccc2C2=NC(CC(C)C)C(=O)N12)C(=O)Nc1ccc2c(c1)OCO2 (centres undefined),5.7%,?,16.1%,19.8,8.91µM*!,32.9%
CN(C)C(=O)c1ccc(N=Nc2c(O)c3ccccc3[nH]c2=O)cc1,.,?,?,24.0,-7.1%,?
Cc1cc2nc(-c3ccc[nH]c3=O)n(Cc3ccccc3F)c2cc1C,-0.7%,?,12.2%,39.8,16.8%,19.5%
